VHR inh color: VHR1 (DUSP3) phosphatase inhibition | P51452 | recombinant VHR phosphatase, colorimetric substrate read-out | inhibition, % at 20 µM | actives 0.7% (n = 50,000) | AID 1992; in the data active = inhibition above about 60%
Target sequence (P51452 whole entry, looked up): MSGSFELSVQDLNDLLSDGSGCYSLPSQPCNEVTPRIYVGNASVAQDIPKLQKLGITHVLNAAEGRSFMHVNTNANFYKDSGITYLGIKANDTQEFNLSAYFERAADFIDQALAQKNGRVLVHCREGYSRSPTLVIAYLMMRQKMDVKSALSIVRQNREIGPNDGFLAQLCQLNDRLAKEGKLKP
* marks the source's active call; other numbers are inactive results. Only a selection was taken, and hits are over-represented in it overall.

SMILES | VHR inh color
Cc1cc(C)c(NC(=O)C(C)Sc2ccccn2)c(C)c1 (stereo not drawn) | 4
COC(=O)C1=C(C)NC(=O)CC1c1ccccc1C(F)(F)F (stereo not drawn) | -33
O=C(O)C1C2CC/C=C\CC/C=C/CCC21 (stereo not drawn) | 18
COc1ccc(C2Nc3ccc(C(=O)c4ccccc4)cc3NC3=C2C(=O)CCC3)c(OC)c1 (stereo not drawn) | 68*
O=[N+]([O-])c1ccc(Cl)cc1NCc1ccccc1 | 5
CCC(=O)NC(Nc1ccc(OC)cc1)(C(F)(F)F)C(F)(F)F | 6
CC1=NN(c2ccc(S(N)(=O)=O)cc2)C(=O)/C1=C\c1ccc(N(C)C)c(Br)c1 | -1
O=C(c1ccccc1)c1cccc(NC2=NS(=O)(=O)c3ccccc32)c1 | 3
CC1(C)C(C(=O)Nc2cccc3ccccc23)C1(C)C | -9
O=C(Nc1cccc2ccccc12)C1C(c2ccccc2)=C1c1ccccc1 | 100*
CC(=O)NC1=NC(=O)/C(=C\c2ccc(Br)o2)S1 | 81*
CCOc1ccc(Nc2nc(-c3ccccn3)cs2)cc1 | -11
CC(C)Oc1ccccc1C1CC(=O)Nc2c1cc(Br)c1ccccc21 (stereo not drawn) | 108*
Cc1cc(NS(=O)(=O)c2ccc(Nc3nc(-c4ccccn4)cs3)cc2)no1 | 3
CCc1ccc(-n2c(C)cc(/C=C3/NC(=S)NC3=O)c2C)cc1 | -16
N#Cc1c(N)sc2c1CCN(Cc1ccccc1)C2 | 102*
CCOc1c(/C=C(\C#N)C(N)=O)c2ccccc2n1-c1c(Cl)cccc1Cl | -5
COc1ccc(C(=O)Nc2ccccc2)cc1NC(=O)COc1ccc(F)cc1 | -22
O=C(/C=C/c1ccco1)NCc1ccc2c(c1)OCO2 | -3
Cc1cc(/C=C2/NC(=S)NC2=O)c(C)n1-c1ccc(Br)cc1 | -24
O=C(O)c1cc(-c2cn[nH]c2-c2ccccc2)nc2ccc3ccccc3c12 | 110*
COC(=O)c1ccccc1NC(=O)COc1ccc2ccccc2c1 | -8
CCCC(=O)Nc1ccc(C(=O)/C=C/c2ccc(Cl)cc2Cl)cc1 | 8
Cc1ccc(NC(=O)C(Cl)(Cl)C(=O)Nc2ccc(C)cc2)cc1 | 28
CCN(CC)c1ccc(C=Nc2ccccc2C(=O)Nc2ccccc2)c(O)c1 | -9
SMILES | VHR inh color
O=C1CC(c2ccccc2F)c2cc(Br)c3ccccc3c2N1 (stereo not drawn) | -4
CCOC(=O)c1sc(NC(=O)c2ccccc2C)nc1C | -10
O=c1nc(/C=C/c2ccc(N3CCCC3)cc2)cc(C(F)(F)F)[nH]1 | 108*
O=C(COc1ccc(Cl)cc1Cl)NCc1ccncc1 | 0
CCOC(=O)c1sc(NC(=O)COc2cc(Cl)ccc2Cl)c(C(=O)OCC)c1C | -8
CC(C)(C)c1ccc(OCCOc2ccccc2C=C2C(=O)NC(=O)NC2=O)cc1 | -25
O=C(O)c1ccc(-c2cc(Cl)ccc2Cl)o1 | 2
C=CCN1C(=O)/C(=C\c2ccc(C(=O)OC)cc2)SC1=S | -45
Cc1ccc(C(=O)c2cccc(NC(=O)/C=C/c3ccco3)c2)cc1C | -19
Nc1sc(=S)nc2sc3c(c12)CCN(Cc1ccccc1)C3 | 72*
COC(=O)c1ccc(-n2c(C)cc(/C=C3\NC(=S)NC3=O)c2C)cc1 | 111*
N#Cc1ccccc1NC(=O)CC1Sc2ccc(C(F)(F)F)cc2NC1=O (stereo not drawn) | -1
Nc1nc(-c2ccccc2)c(-c2ccccc2)n1/N=C/c1ccccc1 | -12
COc1cccc(/C=C2/N=C(c3ccc(NC(C)=O)cc3)OC2=O)c1 | -1
O=C(Nc1ccccc1C(F)(F)F)c1ccc(-c2cc(Cl)ccc2Cl)o1 | 112*
Cc1ccc(/C=C2\C(=O)NC(=O)N(c3cccc(Br)c3)C2=O)cc1 | 10
CC(C)c1ccc(N2C(=O)/C(=C/c3cc(Cl)c(O)c(Cl)c3)C(=O)NC2=S)cc1 | -21
CC(=O)Nc1nonc1-c1nc2ccccc2n1Cc1ccccc1 | -2
CN1C(=O)/C(=C\c2cc(Cl)ccc2OCc2ccc(F)cc2)SC1=S | -14
COc1ccc2c(c1)c(/C=C/c1nc3ccccc3c(=O)n1-c1cccc([N+](=O)[O-])c1)c(C)n2C | 25
c1ccc(Nc2nc(-c3ccncc3)cs2)cc1 | -20
Cc1cc(C)nc(SCC(=O)Nc2ccccc2C)n1 | -4
O=C(Nc1ccccc1F)C1(c2ccccc2)CC1(Cl)Cl (stereo not drawn) | 5
O=C1/C(=C\c2ccc(-c3cccc(Cl)c3)o2)SC(=S)N1CCS(=O)(=O)O | 91*
CC1=C/C(=N/S(=O)(=O)c2ccc(C)cc2)C=C(Cl)C1=O | 58
SMILES | VHR inh color
Cn1/c(=N/N=C/c2cccc(Cl)c2Cl)sc2ccccc21 | 1
CCN1C(=O)/C(=C\c2ccc(-c3ccc(F)cc3)o2)SC1=S | -5
O=C(NCc1ccc2c(c1)OCO2)C(=O)Nc1nc(C23CC4CC(CC(C4)C2)C3)cs1 | -1
O=c1nc(/C=C/c2ccc(Cl)cc2)cc(C(F)(F)F)[nH]1 | -10
CCOc1ccccc1NC(=O)c1c(NC(=O)Cc2ccc(OC)cc2)sc2c1CCC(C)C2 (stereo not drawn) | 8
Cc1ccc(-n2nc3cc(C)c(NC(=O)c4cc(Cl)ccc4Cl)cc3n2)cc1 | -28
O=C1CC(c2ccccc2)CC2=C1C(c1ccco1)Nc1ccccc1N2 (stereo not drawn) | 7
O=C1N=c2ccccc2=C1c1sc(=S)n(Cc2ccco2)c1O | 5
Cc1ccn2c(-c3csc(Nc4cccc(O)c4)n3)c(C)nc2c1 | 67*
COc1ccc(N2C(=O)/C(=C/C3C(=O)N(c4ccccc4)N=C3C)C(=O)NC2=S)cc1 (stereo not drawn) | 24
CC(C)C1S/C(=N/N=C/c2ccc(O)cc2)NC1=O (stereo not drawn) | 93*
COc1c(Cl)cc(C(=O)Nc2ccc(N3CCCCC3)cc2)cc1Cl | 2
CCCOC(=O)c1c(-c2ccccc2)csc1N | -3
CCCC1=NN2C(=N)/C(=C/c3ccc(OCc4ccccc4Cl)cc3)C(=O)N=C2S1 | 3
O=c1nc(/C=C/c2ccc(N3CCOCC3)cc2)cc(C(F)(F)F)[nH]1 | 0
N/C(Cc1cccc2ccccc12)=N\OC(=O)c1ccc(F)cc1 | -16
COc1ccc(Br)cc1/C=C/C(=O)Nc1cccnc1 | -2
CC1=C(C#N)c2nc(N)c(C#N)c(C)c2/C1=C\c1ccc(C)o1 | 54
O=C(Cn1cc(/C=C2\SC(=O)NC2=O)c2ccccc21)Nc1ccccc1 | 4
CCOc1ccc(CC(C(=O)NC)C(=O)NC)cc1CN(C)C | 18
COC(=O)C1=C(C)N(C)C(C)=C(C(=O)OC)C1c1ccc(OC)c(OC)c1 | 7
O=c1ccc([N+](=O)[O-])ccc1NCc1ccccc1 | 11
Cc1nc(NC(=O)c2ccccc2)sc1-c1csc(Nc2cccc(C(=O)O)c2)n1 | -8
COC(=O)c1c(-c2cccc(C)c2)csc1N | 94*
CCOc1ccc(Cl)cc1/C=C1\C(=N)N2N=C(CC)SC2=NC1=O | -9
O=c1[nH]c(=O)n(Cc2ccccc2)cc1I | -23
Cc1ccc(S(=O)(=O)N2CCN(C(=O)c3cccnc3)CC2)cc1 | 10
COc1ccccc1Nc1ncc(F)c(N2CCOCC2)n1 | -28
O=C1NN(c2ccc(Cl)c(Cl)c2)C(=O)/C1=C/c1cccc([N+](=O)[O-])c1 | 78*
CCc1nc(-c2ccccc2)nc(-c2ccccc2)c1C | -10

High-throughput results from PubChem BioAssay.
